Molecules are shown by their SMILES. Records with an inconclusive call do not appear. A call without a number means that no potency is given here. The source made the active and inactive calls. The call rests on the fitted dose curve.

The test is described as follows: qHTS assay to identify small molecule agonists of the AP-1 signaling pathway (AID 1159526). The note with it: ME-180 (cervical carcinoma) AP-1-bla reporter, beta-lactamase FRET ratio, 5 h; series mostly up to 76.8 µM.
Regarding `Cc1ncc(CSSCc2cnc(C)c(O)c2CO)c(CO)c1O`, the Potency result is “inactive”.

For the molecule `CCCCCCC(CCCCCCCCCCC(=O)OCC(COC(C)=O)OC(C)=O)OC(C)=O` (stereo not drawn), the Potency result is “inactive”.

With `NC(=O)Nc1nc2ccccc2[nH]1`, the Potency result was “inactive”.

On to `Cc1nc(-c2ccc(OCC(C)C)c(C#N)c2)sc1C(=O)O`, for which the Potency entry is “inactive”.

Turning to `CC(C)[C@H](N)C(=O)OCCOCn1cnc2c(=O)[nH]c(N)nc21`, the Potency result was “inactive”.

With `O=C(O)C(O)[C@H](O)[C@@H](O)[C@H](O)[C@H](O)CO` (stereo partly drawn), the Potency entry is “inactive”.

As for `CC(O)CN(CCCN(C)C)CCCN(C)C` (stereo not drawn), the Potency result was “inactive”.

Regarding `Cc1cc(C)c(NC(=O)CN(CC(=O)O)CC(=O)O)c(C)c1Br`, the Potency result was “inactive”.

Regarding `CCCC=O`, the Potency entry was “inactive”.

Regarding `CC(C)(O)C(=O)c1ccc(OCCO)cc1`, the Potency result was “inactive”.

As to `CC(C)(O)c1ccccc1`, the Potency entry was “inactive”.

Turning to `CCc1cc(S(=O)(=O)O)c2cc(C(C)C)cccc1-2`, the Potency result was “inactive”.

As for `Cc1onc(-c2ccccc2)c1-c1ccc(S(N)(=O)=O)cc1`, the Potency result was “inactive”.

For `N#CCc1ccccc1[N+](=O)[O-]`, the Potency entry was “inactive”.

As for `O=C1C(CCS(=O)c2ccccc2)C(=O)N(c2ccccc2)N1c1ccccc1` (stereo not drawn), the Potency entry is “inactive”.

As to `CCOC(=O)Cn1c(=O)sc2cccc(Cl)c21`, the Potency result was “inactive”.

On to `O=C(O)c1cccc(C(=O)O)n1`, for which the Potency entry is “inactive”.

As for `CCCCCC[C@@H](CCC)C(=O)O`, the Potency result is “inactive”.

`Cc1cc(C)cc(OCC2CNC(=O)O2)c1` (stereo not drawn): the Potency entry was “inactive”.

Consider `NC(=O)c1ncn([C@@H]2O[C@H](CO)[C@@H](O)[C@H]2O)c1O`, for which the Potency entry was “inactive”.

`NCCN1CCNC1=O`: the Potency result is “inactive”.

On to `O=C(O)/C=C/c1ccc(Cn2ccnc2)cc1`, for which the Potency result was “inactive”.

For `CSc1ccc(C=O)cc1`, the Potency result was “inactive”.

Turning to `CCC(C)(C)C1CCC(OC)CC1` (stereo not drawn), the Potency entry was “inactive”.

With `C=CCSCC1Nc2cc(Cl)c(S(N)(=O)=O)cc2S(=O)(=O)N1` (stereo not drawn), the Potency result was “inactive”.

Take `C[C@H]1O[C@@H](n2cc(F)c(=O)[nH]c2=O)[C@H](O)[C@@H]1O`: the Potency entry is “inactive”.

On to `Cc1c(F)cc2c(=O)c(C(=O)O)cn3c2c1CCC3C` (stereo not drawn), for which the Potency entry is “inactive”.

Turning to `CCCOCC(C)OCC(C)O` (stereo not drawn), the Potency result is “inactive”.

Turning to `C#CC(O)CCCCC` (stereo not drawn), the Potency entry was “inactive”.

With `CC(C)N1C(=O)c2ccccc2C1=O`, the Potency result is “inactive”.

With `O=S(=O)(O)c1ccccc1O`, the Potency result was “inactive”.

As to `NS(=O)(=O)c1cc2c(cc1Cl)NC(CSCc1ccccc1)=NS2(=O)=O`, the Potency entry was “inactive”.

Turning to `CC(=O)c1ccc(C)cc1`, the Potency result is “inactive”.

As to `CC(CCO)CCCC(C)(C)O` (stereo not drawn), the Potency entry was “inactive”.

`CC1(C)OC(=O)Nc2ccc(Br)cc21`: the Potency entry is “inactive”.

As for `CCCCCCCCN(C)CCCCCCCC`, the Potency result is “inactive”.

Consider `CC(C)COC(=O)c1ccccc1O`, for which the Potency result is “inactive”.

As for `CCCCC=O`, the Potency result is “inactive”.

These data come from PubChem BioAssay (Tox21).
